# Experimental data from PubChem BioAssay AID651774 (Broad Institute, 2012).
# Entries with a potency or affinity are not part of this list. Values without a mark were called inactive. No rule for the calls is given here.
# Assay: cytotoxicity in HeLa cells, dose response, cytotoxicity control, cell-based, 24 h, dry powder (AID 651774)
# Details: HeLa viability, CellTiter-Glo ATP luminescence; series mostly up to 35 µM; activity change, negative = cytotoxicity: at the top concentration
row,SMILES,"activity change, negative = cytotoxicity [%]"
1,CN(Cc1ccc(N2CCCC2)cc1)c1nnn(C)n1,-15
2,CCCn1nnnc1NCc1ccc(C(C)C)cc1,-5.13
3,O=C(Cc1ccc(OC(F)(F)F)cc1)NC1CCCC1,5.09
4,O=C(Cc1ccc(-c2ccccc2)cc1)N1CCOCC1,6.81
